Compounds without any hit were thinned out: in the full panel of roughly 83,000, 20% have a hit.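 Values shown are percent growth following 48 h exposure of cells in 96-well plates to a single concentration of compound; below 10 was considered active.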 Activity calls are given as the source filed them.
How the values were obtained:
Test in all cases: NCI-60 one-dose screen, 48 h (100 = growth as untreated, 0 = no growth, -100 = all killed)
Settings in all cases: 10 µM unless noted
NCI-H23 lung = tested on: NCI-H23 lung
NCI-H226 lung = tested on: NCI-H226 lung
NCI-H322M lung = tested on: NCI-H322M lung
HOP-62 NSCLC = tested on: HOP-62 NSCLC
NCI-H460 lung = tested on: NCI-H460 lung
HOP-92 NSCLC = tested on: HOP-92 NSCLC
NCI-H522 lung = tested on: NCI-H522 lung
A549/ATCC NSCLC = tested on: A549/ATCC NSCLC
786-0 renal = tested on: 786-0 renal
COLO 205 colon = tested on: COLO 205 colon
DU-145 prostate = tested on: DU-145 prostate
K-562 leukemia = tested on: K-562 leukemia
MALME-3M melanoma = tested on: MALME-3M melanoma
MDA-MB-231 breast = tested on: MDA-MB-231 breast
RXF 393 renal = tested on: RXF 393 renal
SF-268 CNS = tested on: SF-268 CNS
SF-295 CNS = tested on: SF-295 CNS
SF-539 CNS = tested on: SF-539 CNS
UACC-257 melanoma = tested on: UACC-257 melanoma
M14 melanoma = tested on: M14 melanoma

Measured: growth

CC(C)CC(=O)Nc1n[nH]c2c1CN(C(=O)C1CCN(C)CC1)C2(C)C
active: NCI-H23 lung 0.542% | NCI-H226 lung 7.08% | HOP-62 NSCLC -14.3% | NCI-H460 lung 7.12% | HOP-92 NSCLC -3.08% | NCI-H522 lung -27.9% | A549/ATCC NSCLC 7.25% | 786-0 renal 3.99% | COLO 205 colon -76.4% | MDA-MB-231 breast 8.95% | RXF 393 renal -37.2% | SF-539 CNS -22.3%
inactive: NCI-H322M lung 24.4% | DU-145 prostate 15.2% | K-562 leukemia 11.1% | MALME-3M melanoma 34.9% | SF-268 CNS 12.1% | SF-295 CNS 41.6% | UACC-257 melanoma 15.5% | M14 melanoma 22.2%

CNC(=O)c1ccccc1Nc1nc(Nc2ccc3c(c2OC)CCC[C@H](N2CCN(CCO)CC2)C3)ncc1Cl
active: NCI-H322M lung 5.21% | HOP-62 NSCLC -48.7% | NCI-H460 lung 0.445% | HOP-92 NSCLC -30.7% | NCI-H522 lung -47.9% | A549/ATCC NSCLC -31.7% | 786-0 renal -66.1% | COLO 205 colon -64.7% | K-562 leukemia -43.9% | MALME-3M melanoma -52.1% | MDA-MB-231 breast -19.4% | RXF 393 renal -23.3% | SF-295 CNS -63.7% | SF-539 CNS -41.7% | UACC-257 melanoma -75.8% | M14 melanoma -69%
inactive: NCI-H23 lung 16.3% | NCI-H226 lung 28.6% | DU-145 prostate 18.7% | SF-268 CNS 17.3%

Cc1cc([C@@H](C)Nc2ccccc2C(=O)O)c2nc(N3CCOCC3)cc(=O)n2c1
active: COLO 205 colon -5.47% | RXF 393 renal -21.1% | SF-295 CNS 9.97%
inactive: NCI-H23 lung 54.8% | NCI-H226 lung 55.4% | NCI-H322M lung 39.9% | HOP-62 NSCLC 37.5% | NCI-H460 lung 22.6% | HOP-92 NSCLC 13.7% | NCI-H522 lung 42.3% | A549/ATCC NSCLC 32% | 786-0 renal 18.6% | DU-145 prostate 57.2% | K-562 leukemia 66.9% | MALME-3M melanoma 40.7% | MDA-MB-231 breast 60.3% | SF-268 CNS 47.6% | SF-539 CNS 19.7% | UACC-257 melanoma 32.8% | M14 melanoma 45.9%

CCN(CCCOc1ccc2c(Nc3cc(CC(=O)Nc4cccc(F)c4)[nH]n3)ncnc2c1)CCOP(=O)(O)O
inactive: NCI-H23 lung 73.4% | NCI-H226 lung 93.8% | NCI-H322M lung 68.5% | HOP-62 NSCLC 56.7% | NCI-H460 lung 45% | HOP-92 NSCLC 87.6% | NCI-H522 lung 44% | A549/ATCC NSCLC 44.1% | 786-0 renal 86.5% | DU-145 prostate 88.5% | K-562 leukemia 48.4% | MALME-3M melanoma 31.9% | MDA-MB-231 breast 79.5% | RXF 393 renal 96.7% | SF-268 CNS 76% | SF-295 CNS 73.5% | SF-539 CNS 48.8% | UACC-257 melanoma 49.9% | M14 melanoma 45.1%
active: COLO 205 colon -7.95%

Cn1ccnc1C(=O)/C=C/c1ccc(CC(=O)Nc2ccc(Br)cc2)cc1
active: NCI-H322M lung 6.4% | HOP-62 NSCLC -32.7% | NCI-H460 lung -11.2% | NCI-H522 lung 2.89% | A549/ATCC NSCLC 3.64% | 786-0 renal 7.96% | COLO 205 colon 6.56% | DU-145 prostate 3.61% | K-562 leukemia 6.58% | SF-539 CNS -38.5%
inactive: NCI-H23 lung 24.5% | NCI-H226 lung 43.2% | HOP-92 NSCLC 61.1% | MALME-3M melanoma 75.5% | MDA-MB-231 breast 10.1% | RXF 393 renal 21% | SF-268 CNS 16.2% | SF-295 CNS 19.4% | UACC-257 melanoma 79.1% | M14 melanoma 53.6%

O=C(NOCCO)c1ccc2cncn2c1Nc1ccc(I)cc1F
active: HOP-92 NSCLC -19.6% | COLO 205 colon 6.84% | MALME-3M melanoma 1.32% | RXF 393 renal -6.5% | UACC-257 melanoma -20.7% | M14 melanoma 5.3%
inactive: NCI-H23 lung 18.8% | NCI-H226 lung 56.7% | NCI-H322M lung 24.1% | HOP-62 NSCLC 35.7% | NCI-H460 lung 74.7% | NCI-H522 lung 60.4% | A549/ATCC NSCLC 25.4% | 786-0 renal 81.6% | DU-145 prostate 64.6% | K-562 leukemia 38.2% | MDA-MB-231 breast 31.6% | SF-268 CNS 74.5% | SF-295 CNS 91.9% | SF-539 CNS 66.2%

O=C1C=CC2(NN=C(c3ccccc3)N2c2cccc(Cl)c2)c2cccc(O)c21 (stereo not given)
inactive: NCI-H23 lung 26.3% | NCI-H226 lung 85.6% | NCI-H322M lung 95.1% | HOP-62 NSCLC 37.9% | NCI-H460 lung 85.1% | HOP-92 NSCLC 110% | NCI-H522 lung 51.3% | A549/ATCC NSCLC 33.2% | 786-0 renal 107% | COLO 205 colon 103% | DU-145 prostate 95.9% | K-562 leukemia 23% | MALME-3M melanoma 38.7% | MDA-MB-231 breast 68.6% | RXF 393 renal 118% | SF-268 CNS 72.4% | SF-295 CNS 40.8% | SF-539 CNS 33.9% | UACC-257 melanoma 30.8% | M14 melanoma 53.2%

Cc1cn(-c2cc(NC(=O)c3ccc(C)c(Nc4nccc(-c5cccnc5)n4)c3)cc(C(F)(F)F)c2)cn1
active: K-562 leukemia -11.1% | MALME-3M melanoma -15% | RXF 393 renal -4.7% | M14 melanoma 8.64%
inactive: NCI-H23 lung 49.2% | NCI-H226 lung 67.1% | NCI-H322M lung 69.3% | HOP-62 NSCLC 47.5% | NCI-H460 lung 63.7% | HOP-92 NSCLC 70.7% | NCI-H522 lung 41.5% | A549/ATCC NSCLC 45.5% | 786-0 renal 71.4% | COLO 205 colon 19.8% | DU-145 prostate 46% | MDA-MB-231 breast 40% | SF-268 CNS 55.8% | SF-295 CNS 42.9% | SF-539 CNS 82.4% | UACC-257 melanoma 34.5%

Reference: PubChem BioAssay (NCI)
